Assay results published in PubChem BioAssay AID1159580 (chemical genetic matrix, 2015).
In all, about 5,500 compounds went through this assay and about 2,000 (36%) were called active. Roughly 18% stayed inconclusive and do not appear here. Cut-off read from the data, not from the text of the source: active = normalized growth mostly below about 0.91 (no sharp cut-off); inconclusive = no clear call, values can overlap the other calls; inactive = mostly above about 0.92. The list shows a part of the results.

Assay: chemical genetic growth profiling, strain panel (AID 1159580);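 note: tested at 20 µM; growth read once vehicle control cultures reached saturation at 30 °C; 1 = growth at the plate median or of vehicle wells; lower values mean less growth of the strain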
Conditions: growth OD

Measured: normalized growth

COc1ccc(C(=O)CN2CCN(c3cc(C)nc4ccccc34)CC2)cc1
inactive: S. cerevisiae deletion strains, locus YAL013W, strain DEP1, hits give low values 1.01 | S. cerevisiae deletion strains, locus YBR229C, strain ROT2, hits give low values 1.01 | S. cerevisiae deletion strains, locus YCL061C, strain MRC1, hits give low values 1 | S. cerevisiae deletion strains, locus YDL101C, strain DUN1, hits give low values 0.968 | S. cerevisiae deletion strains, locus YDL134C, strain PPH21, hits give low values 0.994 | S. cerevisiae deletion strains, locus YDR150W, strain NUM1, hits give low values 0.982 | S. cerevisiae deletion strains, locus YEL061C, strain CIN8, hits give low values 0.979 | S. cerevisiae deletion strains, locus YGR078C, strain PAC10, hits give low values 1 | S. cerevisiae deletion strains, locus YHR030C, strain SLT2, hits give low values 0.905 | S. cerevisiae deletion strains, locus YHR087W, strain rtc3, hits give low values 0.994 | S. cerevisiae deletion strains, locus YJL187C, strain SWE1, hits give low values 1 | S. cerevisiae deletion strains, locus YJR043C, strain POL32, hits give low values 1 | S. cerevisiae deletion strains, locus YJR075W, strain HOC1, hits give low values 1.01 | S. cerevisiae deletion strains, locus YLR039C, strain RIC1, hits give low values 0.956 | S. cerevisiae deletion strains, locus YLR058C, strain SHM2 (second series), hits give low values 1.01 | S. cerevisiae deletion strains, locus YLR085C, strain ARP6, hits give low values 0.987 | S. cerevisiae deletion strains, locus YLR262C, strain YPT6, hits give low values 0.942 | S. cerevisiae deletion strains, locus YML094W, strain GIM5, hits give low values 0.957 | S. cerevisiae deletion strains, locus YMR219W, strain ESC1, hits give low values 0.997 | S. cerevisiae deletion strains, locus YMR263W, strain SAP30, hits give low values 1.04 | S. cerevisiae deletion strains, locus YMR307W, strain GAS1, hits give low values 1.09 | S. cerevisiae deletion strains, locus YNL153C, strain GIM3, hits give low values 1.01 | S. cerevisiae deletion strains, locus YNL298W, strain CLA4 (second series), hits give low values 0.975 | S. cerevisiae deletion strains, locus YNL322C, strain KRE1, hits give low values 0.998 | S. cerevisiae deletion strains, locus YNR030W, strain Alg12, hits give low values 0.994 | S. cerevisiae deletion strains, locus YOL006C, strain TOP1, hits give low values 0.995 | S. cerevisiae deletion strains, locus YPL055C, strain LGE1, hits give low values 1.01 | S. cerevisiae deletion strains, locus YPL241C, strain CIN2, hits give low values 1.05 | S. cerevisiae deletion strains, locus YPR135W, strain CTF4, hits give low values 0.944 | S. cerevisiae strains, strain wild type, hits give low values 1
